Among the test systems are SR leukemia; RPMI-8226 leukemia; OVCAR-8 ovarian; OVCAR-5 ovarian; OVCAR-4 ovarian; SK-OV-3 ovarian; IGROV1 ovarian; HS 578T breast; NCI/ADR-RES ovarian; T-47D breast; BT-549 breast; MDA-MB-435 melanoma; SW-620 colon; MCF7 breast; HCT-116 colon; HCC-2998 colon; KM12 colon.
Common to all, as to test: NCI-60 one-dose screen, 48 h (100 = growth as untreated, 0 = no growth, -100 = all killed)
Common to all, as to conditions: 10 µM unless noted

About 83,000 compounds went through this panel and 20% of them were active in at least one assay; those are over-represented in the sample as a whole.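 Method: cells in 96-well plates; compound added at one concentration; 48 h incubation; percent growth measured; values under 10 scored active.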 A number with no mark means an inactive call. Activity calls are given as the source filed them.

As for `O=S(=O)(NCCCNc1nccc(-c2[nH]c(-c3ccccc3)nc2-c2ccc(Cl)c(O)c2)n1)c1ccc(Br)cc1`, the growth in the test with SR leukemia is 15.3%; with RPMI-8226 leukemia it was 22.1%; in the test on OVCAR-8 ovarian, 33.3%; in the test on OVCAR-5 ovarian it was 72.2%; with OVCAR-4 ovarian, 46.6%; with SK-OV-3 ovarian, 68.4%. In addition, the growth is 36.8% in the test on IGROV1 ovarian; 63.2% in the test with HS 578T breast; 42.6% with NCI/ADR-RES ovarian; 30% in the test on T-47D breast; 40.3% in the test with BT-549 breast; 2.09% (active) in the test with MDA-MB-435 melanoma. For the same molecule, the growth was 55.8% in the test on SW-620 colon; 19.5% in the test on MCF7 breast; 14.5% with HCT-116 colon; 47.2% in the test on HCC-2998 colon; 22% in the test on KM12 colon.
On to `O=C(Nc1ccc2c(ccn2Cc2ccccn2)c1)c1ccnnc1`, for which the growth in the test with SR leukemia was 101%; in the test with RPMI-8226 leukemia, 94.4%; in the test with OVCAR-8 ovarian it was 104%; in the test with OVCAR-5 ovarian, 95%; in the test on OVCAR-4 ovarian it was 68.3%; with SK-OV-3 ovarian, 105%. The growth with IGROV1 ovarian was 80.3%; with HS 578T breast, 102%; in the test with NCI/ADR-RES ovarian, 114%; with T-47D breast, 97.9%; in the test on MDA-MB-435 melanoma it was 98.3%; in the test with SW-620 colon, 101%. Also, the growth is 102% in the test with MCF7 breast, 93.2% in the test with HCT-116 colon, 120% in the test with HCC-2998 colon and 99.4% in the test on KM12 colon.
Take `CCNC(=O)N1CCc2cc(OC)c(OCCc3ccc(OC)nc3)cc2C1c1ccc(OC)cc1C` (centres undefined): the growth in the test with SR leukemia is 10.9%; in the test on RPMI-8226 leukemia it was 31.4%; with OVCAR-8 ovarian it was 42.4%; in the test on OVCAR-5 ovarian, 51%; in the test on OVCAR-4 ovarian it was 67.1%; with SK-OV-3 ovarian, 54.6%. Further, the growth with IGROV1 ovarian is 33.8%; in the test on HS 578T breast, 29.8%; in the test on T-47D breast, 49%; with BT-549 breast, 29.2%; in the test on MDA-MB-435 melanoma, 15%; in the test with SW-620 colon, 16%. The growth in the test on MCF7 breast is 22.2%; in the test on HCT-116 colon, 14.4%; with HCC-2998 colon it was 42.8%; in the test on KM12 colon, 21.2%.
Consider `CN(C)CCN(C)c1ccc2ncc(C#Cc3cncc(C(=O)Nc4ccc(CN5CCN(C)CC5)c(C(F)(F)F)c4)c3)n2n1`, for which the growth with SR leukemia was -17.4% (active); in the test with RPMI-8226 leukemia, -33.9% (active); with OVCAR-8 ovarian it was 63.6%; in the test on OVCAR-5 ovarian, 91.5%; with OVCAR-4 ovarian, -0.365% (active); with SK-OV-3 ovarian, 118%. Also, the growth in the test with IGROV1 ovarian is 45.5%; in the test with HS 578T breast, 59.9%; with NCI/ADR-RES ovarian, 37.1%; in the test on T-47D breast, 101%; with BT-549 breast it was 111%; with MDA-MB-435 melanoma, 48.4%. Besides, the growth with SW-620 colon was -44.9% (active); with MCF7 breast, -63.7% (active); with HCT-116 colon, -85.9% (active); in the test on HCC-2998 colon, 33.9%; with KM12 colon, -39.8% (active).
Turning to `COc1c(N2CC3CCCNC3C2)c(F)cc2c(=O)c(C(=O)N/N=C/c3ccc(F)cc3)cn(C3CC3)c12` (centres undefined), the growth was -24.6% (active) in the test on SR leukemia; 60.2% in the test on RPMI-8226 leukemia; 91.7% with OVCAR-8 ovarian; 95.6% in the test on OVCAR-5 ovarian; 90.5% in the test with OVCAR-4 ovarian; 110% with SK-OV-3 ovarian. Besides, the growth in the test on IGROV1 ovarian was 97.9%; in the test with HS 578T breast, 94.4%; in the test with NCI/ADR-RES ovarian it was 89.4%; with T-47D breast it was 96.1%; with BT-549 breast, 84.8%; with MDA-MB-435 melanoma it was 91%. In addition, the growth in the test on SW-620 colon was 99.5%; in the test on MCF7 breast, 75.9%; in the test on HCT-116 colon, 67.9%; in the test with HCC-2998 colon, 97.3%; in the test with KM12 colon, 104%.
With `COc1ccc2c(c1)Oc1nc(N)c(C#N)c(N)c1C2Sc1ccc(C)cc1` (centres undefined), the growth was 0.429% (active) in the test with SR leukemia; -19% (active) in the test with RPMI-8226 leukemia; 12.7% in the test with OVCAR-8 ovarian; 15.9% in the test with OVCAR-5 ovarian; 15.1% in the test on OVCAR-4 ovarian; 86.4% with SK-OV-3 ovarian. The growth in the test on IGROV1 ovarian was -76.5% (active); with HS 578T breast, 14.8%; with NCI/ADR-RES ovarian, 5.39% (active); in the test on T-47D breast, -31.6% (active); with BT-549 breast, 68.4%; in the test on MDA-MB-435 melanoma, -8.09% (active). Further, the growth in the test on SW-620 colon is -49.5% (active); with MCF7 breast it was -77.7% (active); in the test on HCT-116 colon it was -69.1% (active); in the test on HCC-2998 colon, -64.2% (active); with KM12 colon it was 52.5%.
As to `Cc1occc1-c1nc2s/c(=C/c3ccc(-c4cc(C(F)(F)F)ccc4Cl)o3)c(=O)n2n1`, the growth is 101% with SR leukemia; 99.5% in the test on RPMI-8226 leukemia; 103% in the test with OVCAR-8 ovarian; 105% with OVCAR-5 ovarian; 102% in the test with OVCAR-4 ovarian; 110% with SK-OV-3 ovarian. For the same molecule, the growth in the test with IGROV1 ovarian is 103%; with HS 578T breast it was 98.1%; in the test with NCI/ADR-RES ovarian it was 109%; with T-47D breast, 92.7%; with BT-549 breast, 108%; in the test on MDA-MB-435 melanoma, 101%. In addition, the growth in the test with SW-620 colon is 101%; with MCF7 breast, 90%; in the test on HCT-116 colon, 102%; in the test with HCC-2998 colon, 106%; with KM12 colon, 99.9%.
For the molecule `Nc1nc(-c2cccc([N+](=O)[O-])c2)c(N=Nc2ccccc2)s1`, the growth with SR leukemia was 56.1%; with RPMI-8226 leukemia, 52.9%; in the test with OVCAR-8 ovarian it was 58.2%; in the test on OVCAR-5 ovarian, 79.4%; in the test on OVCAR-4 ovarian, 59.2%; with SK-OV-3 ovarian it was 62.3%. Besides, the growth in the test on IGROV1 ovarian was 82.5%; in the test with HS 578T breast it was 70.4%; with NCI/ADR-RES ovarian, 54.9%; in the test with T-47D breast, 40.5%; with BT-549 breast, 73.2%; in the test on MDA-MB-435 melanoma, 64.9%. The growth in the test on SW-620 colon was 64.9%; with MCF7 breast, 51.9%; in the test on HCT-116 colon, 54.8%; in the test with HCC-2998 colon it was 71.6%; with KM12 colon, 44%.

The values above are taken from PubChem BioAssay (NCI).
